# A number with no mark means an inactive call. Inconclusive results are not listed. Entries that show only a call come without a potency. The source made the active and inactive calls. Unless noted, calls come from the whole dose curve; as a rule, active = well fitted curve in the direction sought with a large enough effect in the repeat runs; inconclusive = weak or mixed curves; inactive = no such curve, though single readings can be large; an effect the other way counts as inactive or inconclusive.
# Legend:
# [1] = qHTS assay for small molecule agonists of the p53 signaling pathway (AID 651631; calls by dose curve; note: nearly all actives have a fitted effect of over 15% in size; note: potency is the fitted concentration of half-maximal effect)
# How it was run: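 p53RE-bla HCT-116 cells; compounds 16 h, 37 °C; LiveBLAzer B/G FRET substrate 2 h RT; fluorescence intensity read-out, qHTS format.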
# [2] = qHTS assay for small molecules that induce genotoxicity in human embryonic kidney cells expressing luciferase-tagged ATAD5 (AID 651632); note: nearly all actives have a fitted effect of over 15% in size
# How it was run: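 HEK293T cells carrying a luciferase reporter tagged to ATAD5 were exposed to compound or DMSO vehicle for 16 hr at 37C, 5% CO2. Amplite was added, and after 30 min at room temperature luciferase activity was read as a marker of ATAD5 induction.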
# [3] = qHTS assay for small molecule agonists of the p53 signaling pathway - cell viability (AID 651633; calls by dose curve; note: nearly all actives have a fitted effect of over 30% in size; note: potency is the fitted concentration of half-maximal effect)
# How it was run: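 p53RE-bla cells, seeded at 4,000 per well and rested 5 h at 37 C/5% CO2, received compounds in DMSO for 16 h at 37 C. CellTiter-Glo was then added, and luminescence was read after 30 min at room temperature to gauge cytotoxicity.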
# [4] = qHTS assay for small molecules that induce genotoxicity in human embryonic kidney cells expressing luciferase-tagged ATAD5 - cell viability (AID 651634; calls by dose curve; note: nearly all actives have a fitted effect of over 25% in size; note: potency is the fitted concentration of half-maximal effect)
# How it was run: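 HEK293T cells expressing luciferase-tagged ATAD5 were exposed to compound or DMSO for 15.5 hr at 37C, 5% CO2. Viability was then read as live-cell protease activity by CellTiter-Fluor fluorescence after 30 min at 37C.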
# [5] = qHTS assay for small molecule disruptors of the mitochondrial membrane potential - cell viability (AID 720634; calls by dose curve; note: nearly all actives have a fitted effect of over 20% in size; note: potency is the fitted concentration of half-maximal effect)
# How it was run: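 HepG2 cells seeded overnight at 37 C, then exposed to compound or DMSO for 1 hr at 37 C, 5% CO2. m-MPI dye added, then CellTiter-Glo for 30 min at room temperature; viability read as ATP luminescence.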
# [6] = qHTS assay for small molecule disruptors of the mitochondrial membrane potential (AID 720635); note: potency is the fitted concentration of half-maximal effect
# How it was run: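 HepG2 cells (2,000/well) attached overnight at 37C, then took compound for 1 hr at 37C, 5% CO2. Mito-MPS dye was added for 30 min; fluorescence was read at 490/535 nm (monomers) and 540/590 nm (aggregates).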
# [7] = qHTS assay to test for compound auto fluorescence at 590 nm (red) in HepG2 cells (AID 720674)
# How it was run: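 Rose Bengal sodium served as the red fluorophore standard. HepG2 monolayers (overnight attachment, MEM with 10% FBS) were exposed to test compounds for 1 hr at 37 C and read at Ex 540/Em 590 nm.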
# [8] = qHTS assay to test for compound auto fluorescence at 535 nm (green) in HepG2 cells (AID 720675)
# [9] = qHTS assay to test for compound auto fluorescence at 460 nm (blue) in HEK293 cells (AID 720678)
# How it was run: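 Blue read-out at excitation 405 nm and emission 460 nm follows overnight compound exposure of HEK293 cells at 37C in 5% CO2. Activity is given as auto fluorescence equivalency to triamterene.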
# [10] = qHTS assay to test for compound auto fluorescence at 590 nm (red) in HEK293 cells (AID 720679)
# How it was run: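 Red channel, Ex/Em 540/590nm; signal expressed as equivalency to Rose Bengal sodium. HEK293, 2,000 cells/well, 10% dialyzed FBS; 23 nL compound pinned after 4-5 hr attachment; overnight 37C/5% CO2 before reading.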
Compound,Potency [1],Potency [2],Potency [3],Potency [4],Potency [5],Potency [6],outcome [7],outcome [8],Potency [9],outcome [10],"fluorescence, relative to Rose Bengal [7]","fluorescence, % of fluorescein control [8]","fluorescence, % of triamterene [9]","fluorescence, % of fluorescent control [10]"
CC(C)Nc1cccnc1N1CCN(C(=O)c2cc3cc(NS(C)(=O)=O)ccc3[nH]2)CC1,inactive,inactive,inactive,inactive,inactive,26.6 µM (active),inactive,inactive,inactive,inactive,,,,
Nc1ncnc2c1ncn2[C@H]1CC[C@@H](CO)O1,inactive,inactive,inactive,inactive,inactive,inactive,inactive,inactive,inactive,inactive,,,,
O=C1CCCCCCCCCCOCCCCO1,inactive,inactive,inactive,inactive,inactive,inactive,inactive,inactive,inactive,inactive,,,,
CO[C@]1(NC(=O)CSC(F)F)C(=O)N2C(C(=O)O)=C(CSc3nnnn3CCO)CO[C@H]21,inactive,inactive,inactive,inactive,inactive,inactive,inactive,inactive,inactive,inactive,,,,
O=C(O)CCC(=O)C(=O)O,inactive,inactive,inactive,inactive,inactive,inactive,inactive,inactive,inactive,inactive,,,,
CC1(C)[C@@H](OC(=O)CCC(=O)O)CC[C@]2(C)[C@H]3C(=O)C=C4[C@@H]5C[C@@](C)(C(=O)O)CC[C@]5(C)CC[C@@]4(C)[C@]3(C)CC[C@@H]12,inactive,inactive,inactive,inactive,inactive,inactive,,,,,-0.342% [at 18.6 µM],-0.0594% [at 18.6 µM],0.0377% [at 18.6 µM],0.163% [at 18.6 µM]
CCCCCCCCCI,inactive,inactive,inactive,inactive,inactive,inactive,inactive,inactive,inactive,inactive,,,,
CC(C)(C)C(=O)C(=O)O,inactive,inactive,inactive,inactive,inactive,inactive,inactive,inactive,inactive,inactive,,,,
C=C1c2cccc(O)c2C(O)=C2C(=O)[C@]3(O)C(O)=C(C(N)=O)C(=O)[C@@H](N(C)C)[C@@H]3[C@@H](O)[C@H]12,inactive,inactive,inactive,inactive,inactive,inactive,,,,,-0.284% [at 18.6 µM],-0.0181% [at 18.6 µM],1.67% [at 18.6 µM],0.604% [at 18.6 µM]
CC(CO)CO,inactive,inactive,inactive,inactive,inactive,inactive,inactive,inactive,,inactive,,,,
CCOC(=O)c1ccccc1C(=C1C=C(Br)C(=O)C(Br)=C1)c1cc(Br)c(O)c(Br)c1,7.24 µM (active),inactive,7.24 µM (active),40.7 µM (active),inactive,20.4 µM (active),inactive,inactive,,inactive,,,,
CCOC(=O)c1ccc(I)cc1,inactive,inactive,inactive,inactive,inactive,inactive,inactive,,inactive,inactive,,,,
NCCNCCO,inactive,inactive,inactive,inactive,inactive,inactive,inactive,inactive,inactive,inactive,,,,
O=Cc1c2ccccc2c(Cl)c2ccccc12,inactive,inactive,inactive,inactive,inactive,8.42 µM (active),inactive,inactive,,inactive,,,,
Cc1ccc(CO)cc1,inactive,inactive,inactive,inactive,inactive,inactive,inactive,inactive,,inactive,,,,
CO/N=C(/C(=O)N[C@@H]1C(=O)N2C(C(=O)O)=C(COC(N)=O)CS[C@H]12)c1ccco1,inactive,inactive,inactive,inactive,inactive,inactive,inactive,inactive,inactive,inactive,,,,
CCCC(=O)C(=O)O,inactive,inactive,inactive,inactive,inactive,inactive,inactive,inactive,inactive,inactive,,,,
O=c1[nH]ncc2ccccc12,inactive,inactive,inactive,inactive,inactive,inactive,inactive,inactive,,inactive,,,,
COc1cc(Nc2c(C#N)cnc3cc(OCCCN4CCN(C)CC4)c(OC)cc23)c(Cl)cc1Cl,11.9 µM (active),inactive,26.6 µM (active),29.8 µM (active),inactive,0.376 µM (active),inactive,inactive,inactive,inactive,,,,
CC(C)(O)c1ccc(CNC(=O)c2cccnc2Oc2ccc3nonc3c2)cc1,inactive,inactive,inactive,inactive,inactive,inactive,inactive,inactive,,inactive,,,,
NC(=O)c1ccncc1,inactive,inactive,inactive,inactive,inactive,inactive,inactive,inactive,,inactive,,,,
CCOC(=O)[C@H](CCc1ccccc1)N[C@@H](C)C(=O)N(CC(=O)O)C1Cc2ccccc2C1,inactive,inactive,inactive,inactive,inactive,inactive,inactive,inactive,inactive,inactive,,,,
CC(=O)OCC[N+](C)(C)C,inactive,inactive,inactive,inactive,inactive,inactive,inactive,,inactive,inactive,,,,

Compound,Potency [1],Potency [2],Potency [3],Potency [4],Potency [5],Potency [6],outcome [7],outcome [8],Potency [9],outcome [10],"fluorescence, relative to Rose Bengal [7]","fluorescence, % of fluorescein control [8]","fluorescence, % of triamterene [9]","fluorescence, % of fluorescent control [10]"
C=C(C)C(=O)OCCCCCCCCCCCCC,inactive,inactive,inactive,inactive,inactive,inactive,inactive,inactive,inactive,inactive,,,,
CC1(C)S[C@@H]2[C@H](NC(=O)C(c3ccccc3)S(=O)(=O)O)C(=O)N2[C@H]1C(=O)O (some centres undefined),inactive,inactive,inactive,inactive,inactive,inactive,inactive,inactive,inactive,inactive,,,,
Cc1ccc(C(C)(C)O)cc1,inactive,inactive,inactive,inactive,inactive,inactive,inactive,inactive,inactive,inactive,,,,
O=C(O)c1ccc(OCCCOc2ccc(C(=O)O)cc2)cc1,inactive,inactive,inactive,inactive,inactive,inactive,inactive,inactive,,inactive,,,,
O[C@@H]1CO[C@H]2[C@@H]1OC[C@@H]2O,inactive,inactive,inactive,inactive,inactive,inactive,inactive,inactive,inactive,inactive,,,,
CCC1CO1 (centres undefined),inactive,inactive,inactive,inactive,inactive,inactive,inactive,inactive,inactive,inactive,,,,
Clc1ccc(Nc2nnc(Cc3ccncc3)c3ccccc23)cc1,inactive,inactive,inactive,inactive,18.8 µM (active),26.6 µM (active),inactive,inactive,inactive,inactive,,,,
c1csc(SSc2cccs2)c1,inactive,inactive,inactive,inactive,inactive,inactive,inactive,inactive,inactive,inactive,,,,
O=C1NCCN1CCO,inactive,inactive,inactive,inactive,inactive,inactive,inactive,inactive,inactive,inactive,,,,
CCOC(=O)/C=C/C(=O)OCC,inactive,inactive,inactive,inactive,inactive,inactive,inactive,inactive,inactive,inactive,,,,
C[C@@H](O)[C@H]1C(=O)N2C(C(=O)O)=C([C@H]3CCCO3)S[C@H]12,inactive,inactive,inactive,inactive,inactive,inactive,inactive,inactive,inactive,inactive,,,,
CCOC(=O)c1ccc(OCCN2C[C@H](O)[C@@H](O)[C@H](O)[C@H]2CO)cc1,inactive,inactive,inactive,inactive,inactive,inactive,inactive,inactive,,inactive,,,,
Cc1cc(C)cc(N)c1,inactive,inactive,inactive,inactive,inactive,inactive,inactive,inactive,inactive,inactive,,,,
FC(F)(F)c1ccccc1Cl,inactive,inactive,inactive,inactive,inactive,inactive,inactive,inactive,inactive,inactive,,,,
CCCCOc1ccc(OCCCN2CCOCC2)cc1,inactive,inactive,inactive,inactive,inactive,,,,,,-0.141% [at 18.6 µM],-0.0009% [at 18.6 µM],-0.0611% [at 18.6 µM],-0.188% [at 18.6 µM]
CCCCCCCC/C=C\CCCCCCCCCCCC(=O)O,inactive,inactive,inactive,inactive,,inactive,inactive,inactive,inactive,inactive,,,,
CCOC(C)=O,inactive,inactive,inactive,inactive,inactive,,inactive,inactive,,inactive,,,,
C=Cc1ccc(S(=O)(=O)O)cc1,inactive,inactive,inactive,inactive,inactive,inactive,inactive,,,inactive,,,,
C=C(C)[C@@H]1CCC2=CCC[C@@H](C)[C@]2(C)C1,inactive,inactive,inactive,inactive,inactive,,inactive,inactive,inactive,inactive,,,,
C=COCC(C)C,inactive,inactive,inactive,inactive,inactive,,inactive,inactive,inactive,inactive,,,,
COc1cc(N)c(Cl)cc1C(=O)NC1CCN(CCCOc2ccc(F)cc2)CC1OC (centres undefined),inactive,inactive,inactive,inactive,inactive,,,,,,0.956% [at 18.6 µM],-0.0882% [at 18.6 µM],-0.493% [at 18.6 µM],0.102% [at 18.6 µM]
CC(O)c1ccccc1 (centres undefined),inactive,inactive,inactive,inactive,inactive,,inactive,inactive,inactive,inactive,,,,

# Reference: PubChem BioAssay (Tox21)
